# Most compounds without a hit are left out; they make up all but 4.2% or so of the library.
# GDH-TPI inh – inhibits GDH-TPI coupling enzymes, artifact for Mtb FBA screen | GDH-TPI coupled enzyme counterscreen, NADH absorbance | inhibition, % at 4.8 µM | 360,000 compounds, 1.2% hits | AID 588335
# RecA splice inh – inhibitors of M. tuberculosis RecA intein splicing | 290,000 compounds, 0.75% hits | P9WHJ3 | cell-free RecA intein splicing, fluorescence | AID 2221 | inhibition, % (concentration not given with the values); in the data active means inhibition above about 30%
# Target sequence (P9WHJ3 whole entry, looked up, canonical isoform): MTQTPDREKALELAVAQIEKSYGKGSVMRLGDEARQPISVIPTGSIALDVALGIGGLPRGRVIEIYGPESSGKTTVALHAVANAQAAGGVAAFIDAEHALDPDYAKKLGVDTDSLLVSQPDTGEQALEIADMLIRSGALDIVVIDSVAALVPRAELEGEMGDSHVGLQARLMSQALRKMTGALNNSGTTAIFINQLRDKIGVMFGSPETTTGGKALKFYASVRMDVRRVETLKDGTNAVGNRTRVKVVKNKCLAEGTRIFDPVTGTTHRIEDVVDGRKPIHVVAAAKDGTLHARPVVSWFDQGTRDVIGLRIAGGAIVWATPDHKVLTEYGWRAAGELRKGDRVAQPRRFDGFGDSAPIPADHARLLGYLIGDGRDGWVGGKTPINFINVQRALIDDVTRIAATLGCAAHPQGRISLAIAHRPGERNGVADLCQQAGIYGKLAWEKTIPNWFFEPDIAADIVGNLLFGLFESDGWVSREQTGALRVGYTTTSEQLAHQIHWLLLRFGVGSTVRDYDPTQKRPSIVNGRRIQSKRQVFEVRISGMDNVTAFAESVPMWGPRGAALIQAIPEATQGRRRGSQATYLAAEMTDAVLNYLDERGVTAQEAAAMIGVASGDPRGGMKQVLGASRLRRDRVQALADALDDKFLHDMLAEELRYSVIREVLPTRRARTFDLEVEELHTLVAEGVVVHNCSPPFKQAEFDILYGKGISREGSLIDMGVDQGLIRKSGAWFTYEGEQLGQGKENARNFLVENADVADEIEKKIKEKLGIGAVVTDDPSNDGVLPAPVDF
# Mtb betalactam – beta-lactam sensitization of Mtb H37Rv; M. tuberculosis H37Rv growth with meropenem, percent inhibition; inhibition, % at 25 µM; 330,000 compounds, 0.27% hits; AID 434955; call rule not given here;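 further: growth measured after seven days incubation then overnight dye step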
# Mtb FBA inh – inhibits M. tuberculosis FBA enzyme; 360,000 compounds, 2.3% hits; P9WQA3; purified M. tuberculosis FBA, fluorescence read-out; inhibition, % at 1 µM; in the data active means inhibition above about 27%
# CCHFV vOTU inh – CCHFV vOTU protease inhibition; 370,000 compounds, 0.55% hits; inhibition, % at 11.5 µM; Pep-AMC fluorescence
# A number is an active result; 0 = inactive; ? = inconclusive; - = no result given; + = active, no number. Unless noted, no stated cut-off is given here; in the data, active means inhibition above about 30%; inactive means the rest.
SMILES,GDH-TPI inh,RecA splice inh,Mtb betalactam,Mtb FBA inh,CCHFV vOTU inh
O=C(N/N=C/c1c(O)n(Cc2ccc(F)cc2)c(=O)[nH]c1=O)c1ccccc1O,50.6,31.6,0,0,0
COc1cc(/C=N/Nc2ccc(C(=O)O)cc2)cc(OC)c1OC,41,0,0,0,0
COc1ccc(S[C@]2(C(=O)N3CCN(c4ncccn4)CC3)CC(=O)N(C(=O)C3CC3)[C@@H]2c2ccc(OC)cc2)cc1,-,-,-,-,0
NS(=O)(=O)c1ccc(NC(=O)/C=C/c2ccc3c(c2)OCO3)cc1,36,0,0,0,0
CCc1cc2c(=O)c(Oc3ccccc3)c(C)oc2cc1O,0,0,0,186,0
C=CCNC(=O)CN(C(=O)c1ccncn1)c1cccc(Br)c1,-,-,-,-,0
COc1ccc(CC(=O)N/N=C/c2ccc(-c3ccc(F)cc3)o2)cc1OC,45.1,0,0,0,0
CCOc1cc(/C=C2\NC(=O)NC2=O)ccc1OC(C)C(=O)O (configuration not stated),47,0,0,0,0
CCOc1ccc2oc(-c3ccccc3)c(C(=O)O)c2c1,0,0,0,+,0
CCOC(=O)N1CCN(C(=O)C[C@H]2C[C@@]3(C(=O)OC)C(=C[C@H](C4CCCC4)O[C@@H]3C)N(Cc3ccco3)C2=O)CC1,-,-,-,-,0
CCNC(=O)N1CCN(c2ccc(N3CCN(C(=O)NCC)[C@H](C)C3)c(C)c2)[C@H](C)C1,-,-,-,-,0
CCCCn1cnc2c(=O)[nH]ccc21,-,-,-,-,0
N#Cc1nc(-c2ccccc2F)oc1NCc1cccc2c1OCO2,0,0,0,0,0
CCCOc1ccc(C(=O)c2nc3c(n2O)CCCCC3)cc1,31,0,0,0,0
CCOC(=O)c1c(-c2ccccc2)cn2ccccc12,0,0,0,168,0
CS(=O)(=O)c1ccc2nc(NC(=O)c3ccc(Cn4cc(Br)cn4)o3)sc2c1,31,0,0,0,0
CN[C@H]1C[C@H]2c3[nH]c4ccccc4c3CCN2C(=O)[C@H]1[C@H](C)O,0,-,-,0,0
COc1ccc(NC(=O)N(C)[C@H]2C[C@H]3c4[nH]c5c(-c6cccc(C)c6)cccc5c4CCN3C(=O)[C@H]2[C@H](C)O)cc1,-,-,-,-,0
COc1cc(C2C(C#N)=C(N)Oc3n[nH]c(-c4cccnc4)c32)ccc1OCC(N)=O (configuration not stated),0,46,0,0,0
C[C@@H]1OC(C2CCCCC2)N(C)[C@H]2C[C@H]3c4[nH]c5cccc(-c6ccccc6)c5c4CCN3C(=O)[C@@H]12 (some centres not stated),-,-,-,-,0
C/C(=N\NC(=O)c1ccc(N2CCCC2=O)cc1)c1ccc(O)cc1O,33.2,0,0,0,0
CCCCN(C)c1nc(C)nc2c1nnn2Cc1ccccc1,-,-,-,-,0
Cc1cc(/C=C2\NC(=S)NC2=O)c(C)n1-c1cccnc1,0,0,0,0,0
COc1cc2c(cc1OC)-c1cc(Nc3cccc(F)c3)nc(=O)n1CC2,34,0,-,0,0
O=C(NCc1ccccc1)c1cc2ccc(O)cc2oc1=O,0,0,0,+,0
SMILES,GDH-TPI inh,RecA splice inh,Mtb betalactam,Mtb FBA inh,CCHFV vOTU inh
CCCCNC(=O)CCC(=O)Nc1ccc2nc(N3CCN(C)CC3)cc(C)c2c1,0,0,0,0,0
N#CCC[C@H]1CC[C@]2(CCCN(c3ccccc3)C2)O1,-,-,-,-,0
Nc1[nH]c(C(=O)c2ccc(Br)cc2)c(-c2ccc(Cl)cc2Cl)c1C(=O)NCCc1c[nH]c2ccccc12,-,-,-,-,0
COc1cccc2[nH]c3c(N4CCCCC4)ncnc3c12,0,-,0,0,0
COC(=O)N/N=C/c1cn(Cc2ccccc2F)c2ccccc12,0,-,0,0,0
Cc1cc(NC(=O)c2sc(Nc3cccc(C(F)(F)F)c3)nc2N)no1,33,0,0,0,0
CCn1c(-c2ccsc2)nc2c1c(=O)[nH]c(=O)n2Cc1ccccc1,0,0,0,0,0
CCOC(=O)Cc1c(C)c2c(C)[nH]nc2oc1=O,0,39,0,0,0
Cc1ccc(C(=O)Nc2cc(=O)n(C)c(=O)n2C)o1,33,0,0,0,0
CC(=O)c1ccc(-c2ccc(C(=O)NC3CC(C)(C)NC(C)(C)C3)o2)cc1,43.9,0,0,179.5,0
CC1CCCN(CCCNS(=O)(=O)c2cc3c(cc2Br)CCN3C(=O)C2CC2)C1 (configuration not stated),-,-,-,-,0
CCOc1ccc(-n2c(O)c(C=Nc3ccc(N(CC)CC)cc3)c(=O)[nH]c2=O)cc1,0,0,0,0,0
O=C(CCCN1C(=O)/C(=C\c2cccs2)SC1=S)Nc1ccc(O)cc1C(=O)O,0,32,0,0,0
CSCC[C@H](NC(=O)COc1cc2c(c3oc(=O)c(C)c(C)c13)CCC(C)(C)O2)C(=O)O,0,0,0,+,0
O=C1CCN(N=Nc2cccc(Cl)c2)N1,-,40.1,0,-,-
CCOc1ccccc1C1C2=C(COC2=O)Nc2cc3c(cc21)OCO3 (configuration not stated),0,0,0,0,0
C[C@H](O)[C@@H]1C(=O)N2CCc3c([nH]c4c(-c5ccccc5)cccc34)[C@@H]2C[C@@H]1N(C)C(=O)NC1CCCCC1,-,-,-,-,0
Cc1ccc[n+](C2=C([O-])c3ccccc3C(=O)C2=O)c1,-,-,-,-,0
COCCCNC(=O)COc1ccc2oc3c(c2c1)CCCC3,0,0,0,0,0
O=C(OCc1cn(Cc2cccc(F)c2F)nn1)N1CCOCC1,-,-,-,-,0
CCCCc1c(-c2ccccc2OC)ncn1Cc1ccc(Br)cc1,-,-,-,-,0
C/C(=N\NP(=S)(c1ccccc1)c1ccccc1)c1ccc(O)cc1O,32.5,0,0,0,0
CCOc1ccc(C(=O)Nc2nnc(SCC(=O)NCC3CCCO3)s2)cc1 (configuration not stated),38,0,0,0,0
O=C1NC(=O)N(Cc2ccc(F)cc2)C(=O)/C1=C\c1ccc(N2CCCC2)cc1,33.2,0,0,0,0
C/C(=N\NC(=O)c1cccc(C)c1)c1ccc(N2CCOCC2)cc1,34,-,0,0,0
SMILES,GDH-TPI inh,RecA splice inh,Mtb betalactam,Mtb FBA inh,CCHFV vOTU inh
Cc1cc(=O)oc2c3c(cc(OCC(=O)NCc4ccccc4)c12)OC(C)(C)CC3,0,0,0,150,0
COc1cc2c(cc1OC)-c1cc(NC3CCCC3)nc(=O)n1CC2,0,0,?,0,0
CCc1cc(=O)oc2c3c(cc(OCC(=O)NCCCn4ccnc4)c12)OC(C)(C)CC3,0,-,0,164.1,0
COc1cc(OC)cc(-c2c(C#Cc3ccsc3)c3cc(-c4ccc5cc[nH]c5c4)ccc3n2C)c1,32.8,-,0,0,0
Cc1c(-c2cccc(NC(=O)c3cccs3)c2)nc2ncccn12,0,0,0,+,0
Cc1n[nH]c(C)c1S(=O)(=O)NCCc1c[nH]c2ccccc12,-,-,-,-,0
CCOC(=O)CCc1c(C)c2ccc(OCC(=O)N3CCOCC3)c(C)c2oc1=O,0,0,0,145.8,0
O=C(Nc1ccccc1-c1nnc(SCc2ccc(Cl)cc2)o1)c1ccccc1,0,0,0,0,0
CC(C)(C)c1ccc(S(=O)(=O)NCC(=O)N2CCN(c3ncccn3)CC2)cc1,-,-,-,-,0
CC1CC2(CCCCC2)Nc2c1ccc1ccccc21 (configuration not stated),0,0,0,0,0

# From PubChem BioAssay
